Experiment [1] deals with Luciferin 4-monooxygenase (Photinus pyralis) (UniProt P08659). Kind of experiment: qHTS assay to identify small molecule inhibitors of firefly luciferase (AID 1224835). Further: nearly all actives have a fitted effect of over 25% in size. Further: potency means the concentration at half of the fitted maximal effect. Put shortly: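 Biochemical qHTS: compounds run as interplate titrations against purified firefly enzyme, with D-luciferin and ATP each at its KM concentration. Light output recorded by CCD imaging.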
Chain of Luciferin 4-monooxygenase (Photinus pyralis) (P08659 whole entry, looked up): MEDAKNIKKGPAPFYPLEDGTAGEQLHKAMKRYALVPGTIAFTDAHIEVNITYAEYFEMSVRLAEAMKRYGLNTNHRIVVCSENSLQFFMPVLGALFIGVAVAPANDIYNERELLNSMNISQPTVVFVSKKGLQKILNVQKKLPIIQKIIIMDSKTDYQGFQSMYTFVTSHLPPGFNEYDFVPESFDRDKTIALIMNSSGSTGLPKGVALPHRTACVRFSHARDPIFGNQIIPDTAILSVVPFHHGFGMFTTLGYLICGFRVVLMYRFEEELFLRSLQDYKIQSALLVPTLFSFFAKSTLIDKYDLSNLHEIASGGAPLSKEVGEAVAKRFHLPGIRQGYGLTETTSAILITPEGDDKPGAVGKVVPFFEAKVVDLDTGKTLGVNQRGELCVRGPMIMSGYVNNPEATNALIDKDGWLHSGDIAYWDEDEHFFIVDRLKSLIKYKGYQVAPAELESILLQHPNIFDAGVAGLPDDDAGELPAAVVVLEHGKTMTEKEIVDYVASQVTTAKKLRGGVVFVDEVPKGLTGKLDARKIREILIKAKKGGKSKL
In general terms: In qHTS, concentration-response curves come from the screen itself.

Experiment [2] can be described thus: qHTS assay to identify small molecule agonists of the constitutive androstane receptor (CAR) signaling pathway - cell viability counter screen (AID 1224836). Further: nearly all actives have a fitted effect of over 45% in size. Put shortly: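 Fluorescence from CellTiter-Fluor indicates live cells after 23 h exposure. The human hepatoma line expresses hCAR and a CYP2B6-2.2kb reporter. Incubation medium contains 0.75 uM PK11195 (final).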

Experiment [3] in a line: qHTS assay to identify small molecule antagonists of the constitutive androstane receptor (CAR) signaling pathway - cell viability counter screen (AID 1224837). Further: nearly all actives have a fitted effect of over 45% in size. An outline of the steps:
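Multiplexed cytotoxicity read-out for the CAR antagonist screen: double-stable HepG2-CYP2B6-hCAR cells co-treated with 50 nM CITCO (final) and compound over 15 concentrations, incubated 23 hr, then assessed by CellTiter-Fluor fluorescence.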

The target in experiment [4] is Nuclear receptor subfamily 1 group I member 3 (Homo sapiens) (UniProt Q14994). Nature of the experiment: qHTS assay to identify small molecule antagonists of the constitutive androstane receptor (CAR) signaling pathway (AID 1224838). Further: nearly all actives have a fitted effect of over 40% in size. Put shortly:
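Compounds were titrated across 15 concentrations onto HepG2 cells double-stably expressing hCAR and a CYP2B6-2.2kb reporter, together with 50 nM CITCO (final). After 24 h at 37 C, luciferase activity was measured by luminescence.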

A short description of experiment [5]: qHTS assay to identify small molecule antagonists of the estrogen related receptor signaling pathway with the pleiotropic PPARgamma coactivator (PGC) from Tox21 10K library - cell viability counter screen (AID 1224840; active means well fitted cell-killing curve with a large enough effect in the repeat runs, not every such curve was filed as active; further: nearly all actives have a fitted effect of over 40% in size). Put shortly:
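Step one, plate 2,000 PGC/ERR cells per well; step two, incubate 6 h at 37 C/5% CO2; step three, pin-transfer compounds; step four, incubate 17.5 h; step five, add CellTiter-Fluor and read fluorescence after 30 min.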

Experiment [6] addresses Thyrotropin receptor (Homo sapiens) (UniProt P16473). Kind of experiment: qHTS assay to identify small molecule agonists of the thyroid stimulating hormone receptor (TSHR) signaling pathway (AID 1224843; calls by dose curve; further: nearly all actives have a fitted effect of over 45% in size). Put shortly:
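Steps: seed 800 TSHR-HEK293 cells per well; add test compound and hold 30 min at ambient temperature; dispense cAMP-d2 then anti-cAMP cryptate; incubate 1 h at ambient; measure fluorescence intensity.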

Experiment [7] can be described thus: qHTS assay to identify small molecule agonists of the hypoxia (HIF-1) signaling pathway - cell viability counter screen (AID 1224844; calls by dose curve; further: nearly all actives have a fitted effect of over 50% in size). An outline of the steps: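 Tox21 10K compounds were added to HRE-bla ME-180 cells (0.5% dialyzed FBS) and incubated 17 hrs at 37C; ATP-based CellTiter-Glo luminescence then reported cell viability in the same wells.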
The nature of experiment [8]: qHTS assay to identify small molecule agonists of H2AX (AID 1224845; active means well fitted activation curve with a large enough effect in the signal ratio in the repeat runs, not every such curve was filed as active; the % refers to the signal ratio). Put shortly:
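Wild-type CHO-K1 cells, plated overnight, exposed 3hr at 37C to 15 concentrations (0.76% DMSO final). Lysed, then HTRF anti-pH2AX (S139) cryptate and anti-H2AX-d2 antibodies, 24 hr room temperature; 665/620 nm emission read.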

A short description of experiment [9]: qHTS assay to identify small molecule agonists of the hypoxia (HIF-1) signaling pathway (AID 1224846; active means well fitted activation curve with a large enough effect in the signal ratio in the repeat runs, not every such curve was filed as active; the % refers to the signal ratio). Put shortly: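 Steps: seed ME-180 HRE-bla cells (2,000/well, 0.5% dialyzed FBS); incubate 5 hrs at 37C; pin-transfer compounds or DMSO; incubate 17 hrs; add LiveBLAzer B/G substrate CCF4-AM; measure reporter activation by FRET.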
A short description of experiment [10]: qHTS assay to identify small molecule agonists of H2AX - cell viability counter screen (AID 1224847; calls by dose curve; further: top concentration of the series differs between compounds; nearly all actives have a fitted effect of over 30% in size). An outline of the steps: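 Viability of CHO-K1 (wild type) cells after 3 hr compound exposure was measured by CellTiter-Glo luminescence.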
Experiment [11] in a line: qHTS RealTime-Glo MT Cell Viability Assay in HepG2 cells - 24 hour (AID 1224867). Further: nearly all actives have a fitted effect of over 50% in size. An outline of the steps: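 HepG2 cells were seeded at 600 cells/well together with NanoLuc luciferase and a cell-permeant prosubstrate, preincubated 5 h at 37 C/5% CO2, then pin-dosed with compounds in DMSO. Nonlytic luminescence from viable cells was read at each time point.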
Experiment [12] is described as follows: qHTS RealTime-Glo MT Cell Viability Assay in HEK293 cells - 32 hour (AID 1224868). Further: nearly all actives have a fitted effect of over 50% in size. Further: potency means the concentration at half of the fitted maximal effect. Put shortly: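 HEK293 cells were seeded at 600 cells/well together with NanoLuc luciferase and cell-permeant prosubstrate, preincubated 5 h at 37 C/5% CO2, then given compound in DMSO by pintool. Luminescence from viable-cell prosubstrate reduction was read repeatedly over 40 h.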

Experiment [13] in a line: A CellTox Green Cytotoxicity Assay to monitor cytotoxicity in HEK293 cells - 0 hour (AID 1224869). Further: nearly all actives have a fitted effect of over 50% in size. Put shortly: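 Cytotoxicity was tracked continuously in HEK293 cells by a DNA-binding dye excluded from viable cells. Compounds were transferred in DMSO 5 h after seeding; fluorescence was recorded at intervals up to 40 h.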
For experiment [14], the target named is Nuclear receptor subfamily 1 group I member 3 (Homo sapiens) (UniProt Q14994). Nature of the experiment: qHTS assay to identify small molecule agonists of the constitutive androstane receptor (CAR) signaling pathway (AID 1224839). Further: nearly all actives have a fitted effect of over 15% in size. Further: potency means the concentration at half of the fitted maximal effect.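 On activation: HepG2 cells stably carrying human CAR and a CYP2B6 luciferase reporter.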 An outline of the steps:
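Stable hCAR/CYP2B6-2.2kb HepG2 line in DMEM with 10% FBS; compounds (15 concentrations) and 0.75 uM PK11195 final, 24 h at 37 C/5% CO2, then ONE-Glo luminescence after 30 min.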

The nature of experiment [15]: qHTS assay to identify small molecule antagonists of the estrogen related receptor signaling pathway with the pleiotropic PPARgamma coactivator (PGC) from Tox21 10K library (AID 1224841; call rule not given here). Put shortly: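 Antagonism in this quantitative HTS is taken from loss of luciferase signal in PGC/ERR cells. Cells (2,000/well) are treated with compounds in DMSO after a 6 h settling period and read by One-Glo luminescence after 18 h.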

The nature of experiment [16]: qHTS assay to identify small molecule agonists of the estrogen related receptor signaling pathway with the pleiotropic PPARgamma coactivator (PGC) from Tox21 10K library (AID 1224842). Further: nearly all actives have a fitted effect of over 15% in size. An outline of the steps:
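PGC/ERR reporter cell line, 2,000 cells per well, incubated 6 h at 37 C before 23 nL compound in DMSO was added. After 18 h at 37 C, One-Glo luminescence read following 30 min at room temperature.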

A short description of experiment [17]: qHTS assay to identify small molecule antagonists of the estrogen related receptor (ERR) signaling pathway from Tox21 library (AID 1224848). Further: nearly all actives have a fitted effect of over 50% in size. Further: potency means the concentration at half of the fitted maximal effect. Put shortly:
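Luminescent reporter read-out (ONE-Glo) from NTP's ERR cell line after 18 h treatment at 37 C with DMSO-dissolved Tox21 compounds; cells pre-plated 6 h beforehand at 2,000 per well.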

Experiment [18] is described as follows: qHTS assay to identify small molecule agonists of the estrogen related receptor (ERR) signaling pathway from Tox21 library (AID 1224849; calls by dose curve; further: nearly all actives have a fitted effect of over 15% in size). Conditions: ERR reporter cell line, ONE-Glo luciferase, 18 h; at 92.4 µM (top of the series) unless noted. An outline of the steps:
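Agonist signal is luciferase luminescence from an ERR reporter cell line treated 18 h at 37 C with DMSO-dissolved compounds, read 30 min after ONE-Glo addition at room temperature.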

Values without a mark were called inactive. Inconclusive results are not listed. Activity calls are given as the source filed them. Unless noted, the call rests on the fitted dose curve; in most records, active means well fitted curve in the direction sought with a large enough effect in the repeat runs; inconclusive means weak or mixed curves; inactive means no such curve, though single readings can be large; an effect the other way counts as inactive or inconclusive.
On the % scale 0 is the no-effect control and ±100 the full control effect.

Chain of Thyrotropin receptor (Homo sapiens) (P16473 whole entry, looked up): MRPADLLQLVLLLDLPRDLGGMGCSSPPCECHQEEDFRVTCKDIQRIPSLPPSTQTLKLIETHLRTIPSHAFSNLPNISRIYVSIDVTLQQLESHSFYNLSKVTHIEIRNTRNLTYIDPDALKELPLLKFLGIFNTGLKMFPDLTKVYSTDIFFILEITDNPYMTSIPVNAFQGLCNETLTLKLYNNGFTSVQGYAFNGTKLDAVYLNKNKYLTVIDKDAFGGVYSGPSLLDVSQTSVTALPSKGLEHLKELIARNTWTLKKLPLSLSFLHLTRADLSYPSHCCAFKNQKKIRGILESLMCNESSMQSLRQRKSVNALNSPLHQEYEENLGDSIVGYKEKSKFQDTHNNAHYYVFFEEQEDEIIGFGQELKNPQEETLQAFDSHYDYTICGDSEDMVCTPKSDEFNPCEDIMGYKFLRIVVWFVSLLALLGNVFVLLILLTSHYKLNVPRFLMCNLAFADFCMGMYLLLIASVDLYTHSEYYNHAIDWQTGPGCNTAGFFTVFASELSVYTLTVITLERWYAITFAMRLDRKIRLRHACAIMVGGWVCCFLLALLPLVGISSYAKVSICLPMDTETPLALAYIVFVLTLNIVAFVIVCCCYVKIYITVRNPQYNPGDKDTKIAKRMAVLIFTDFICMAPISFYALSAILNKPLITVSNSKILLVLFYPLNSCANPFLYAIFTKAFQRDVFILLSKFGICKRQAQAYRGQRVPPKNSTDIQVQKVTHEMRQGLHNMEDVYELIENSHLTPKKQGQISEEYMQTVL
Chain of Nuclear receptor subfamily 1 group I member 3 (Homo sapiens) (Q14994 whole entry, looked up): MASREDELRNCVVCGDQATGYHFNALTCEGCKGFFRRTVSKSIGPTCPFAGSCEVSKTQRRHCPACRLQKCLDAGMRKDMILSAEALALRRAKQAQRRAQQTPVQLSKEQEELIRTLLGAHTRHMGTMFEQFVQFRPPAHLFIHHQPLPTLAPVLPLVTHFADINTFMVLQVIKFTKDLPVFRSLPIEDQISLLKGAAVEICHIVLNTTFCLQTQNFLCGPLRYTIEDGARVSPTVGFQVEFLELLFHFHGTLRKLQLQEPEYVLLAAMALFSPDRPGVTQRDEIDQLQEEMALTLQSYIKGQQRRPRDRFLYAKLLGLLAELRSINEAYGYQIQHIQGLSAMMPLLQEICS

Regarding `ON(Cc1ccccc1)Cc1ccccc1`, the Potency entry in [1], in experiment [2], in experiment [3], in experiment [4], in [5] and in experiment [6] was “inactive” in each case. The Potency result in experiment [7], in experiment [8], in experiment [10], in experiment [11], in [12] and in experiment [13] was “inactive” each time. The result in experiment [9] was inactive.
For `CCCCC(CC)CNCC(CC)CCCC` (configuration not stated), the Potency entry in experiment [1], in [2], in [3], in experiment [4], in experiment [14] and in experiment [5] was “inactive” in each case. Moreover, the Potency entry in [15], in experiment [16], in [6], in experiment [7], in experiment [8] and in experiment [10] was “inactive” in each case. For the same molecule, the Potency entry in experiment [17], in experiment [11], in experiment [12] and in [13] was “inactive” in each case. The outcome in experiment [9] was inactive. Further, the activity change, positive = activation in [18] was 4.2%.
As to `O=C(c1ccc(O)cc1)c1ccc(Cl)cc1`, the Potency in experiment [1] is 64.7 µM (active); in experiment [14], 49.6 µM (active); in experiment [12], 25.1 µM (active). The Potency entry in [2], in experiment [3], in experiment [4], in experiment [5], in experiment [7] and in experiment [8] was “inactive” in each case. Moreover, the Potency result in experiment [11] and in [13] was “inactive” each time. The molecule was called inactive in experiment [9].
Consider `Oc1ccc(Nc2ccccc2)cc1`, for which the Potency result in experiment [1], in experiment [2], in experiment [3], in experiment [4], in experiment [15] and in experiment [6] was “inactive” each time. The Potency result in experiment [10] and in experiment [13] was “inactive” each time. The outcome in experiment [9] was inactive. For the same molecule, the Potency is 24.3 µM (active) in [17] and 21.9 µM (active) in experiment [12]. Moreover, in experiment [18], the activity change, positive = activation was -35.9%.
With `Cc1cc(O)c2c(O)c3c(O)cccc3cc2c1`, the Potency result in [1], in experiment [2], in [3], in [4], in [5] and in experiment [16] was “inactive” throughout. Besides, the Potency entry in experiment [6], in [7], in experiment [8], in experiment [10], in experiment [11] and in experiment [12] was “inactive” each time. Moreover, the Potency entry in [13] was “inactive”. The Potency in experiment [14] was 29.8 µM (active). Moreover, the result in [9] was inactive. In experiment [18], the activity change, positive = activation is -25.3% [at 42.5 µM].
Turning to `Oc1cc(O)c(Cl)cc1Cl`, the Potency result in experiment [1], in experiment [2], in [3], in [4], in experiment [14] and in [5] was “inactive” in each case. Further, the Potency result in experiment [15], in experiment [16], in experiment [6], in experiment [7], in [10] and in experiment [17] was “inactive” each time. Also, the Potency entry in [11], in experiment [12] and in [13] was “inactive” in each case. Further, the activity change, positive = activation in experiment [18] is -14.1%.
Turning to `CCOC(=O)/C=C/C(=O)O`, the Potency entry in experiment [1], in experiment [2], in experiment [3], in experiment [4], in experiment [5] and in [6] was “inactive” in each case. The Potency entry in [7], in [8], in [10], in [11], in experiment [12] and in experiment [13] was “inactive” throughout. Besides, in [9], the result was inactive.
`c1cc[c]([Bi]([c]2ccccc2)[c]2ccccc2)cc1`: the Potency result in experiment [1], in experiment [2], in [3], in experiment [4], in experiment [5] and in [16] was “inactive” each time. Moreover, the Potency entry in [7], in experiment [11] and in experiment [13] was “inactive” throughout. In addition, the Potency is 15.4 µM (active) in [14] and 61.1 µM (active) in experiment [17]. Moreover, in experiment [18], the activity change, positive = activation is -40.9%.
